Assay [1] has as its target Arylsulfatase A (Homo sapiens) (UniProt P15289). Kind of assay: qHTS screen for enhancers of Arylsulfatase A (ASA1): LOPAC Validation Assay (AID 720538). Also: potency is read from the fitted curve at half-maximal effect. The gist of the method: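 Read-out: fluorescence at Ex=525/Em=598 nm after 1N NaOH final stop. Patient fibroblasts carrying ASA-I179S had 48h compound exposure, then 14h room-temperature pNCS hydrolysis (0.5mM final) in lysis buffer. Signal increase = enhanced activity.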
On the technique in general: qHTS replaces the single test concentration by a dilution series.

The nature of assay [2]: qHTS for compounds that reverse cellular toxicity of Amyloid beta (A-beta) peptide in yeast: LOPAC Validation Assay (AID 720559). In short, it runs like this: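 OD600 growth readout after 48 hr at 30 C; A-beta-toxic yeast plus pinned compounds in medium. Normalization: DMSO = negative, equimolar FeCl3 + clioquinol = positive.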
The nature of assay [3]: qHTS for Activators of Parkin Expression: LOPAC Validation Assay (NLuc Reporter) (AID 720572). The gist of the method: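 Parkin promoter-driven FLuc/NLuc neuronal reporter cells; 24 h plating, 7-pt dose response, 24 h at 37 C/5% CO2; FLuc then NanoLuc reagent, 10 min each, luminescence; DMSO/positive control normalized.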
Assay [4] is described as follows: qHTS for Activators of Parkin Expression: LOPAC Validation Assay (FLuc Reporter) (AID 720573). The gist of the method:
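FLuc luminescence read-out from a neuronal line expressing a Parkin-promoter-driven coincidence reporter. Cells treated 24 h at 37 C, 5% CO2 with compounds at 7 concentrations; signal increase normalized to DMSO and positive control.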

Inconclusive results are not listed. Where a call stands in place of a potency, no number is given. Calls of active or inactive are those of the source. Calls follow the shape of the dose curve; as a rule, active = well fitted curve in the direction sought with a large enough effect; inconclusive = small, poorly fitted or top-dose-only effect, or another doubt; inactive = no such curve, though single readings can be large; an effect the other way counts as inactive or inconclusive.

Here are results for 40 molecules from PubChem BioAssay (NCATS).

Arylsulfatase A (Homo sapiens), sequence (P15289 whole entry, looked up): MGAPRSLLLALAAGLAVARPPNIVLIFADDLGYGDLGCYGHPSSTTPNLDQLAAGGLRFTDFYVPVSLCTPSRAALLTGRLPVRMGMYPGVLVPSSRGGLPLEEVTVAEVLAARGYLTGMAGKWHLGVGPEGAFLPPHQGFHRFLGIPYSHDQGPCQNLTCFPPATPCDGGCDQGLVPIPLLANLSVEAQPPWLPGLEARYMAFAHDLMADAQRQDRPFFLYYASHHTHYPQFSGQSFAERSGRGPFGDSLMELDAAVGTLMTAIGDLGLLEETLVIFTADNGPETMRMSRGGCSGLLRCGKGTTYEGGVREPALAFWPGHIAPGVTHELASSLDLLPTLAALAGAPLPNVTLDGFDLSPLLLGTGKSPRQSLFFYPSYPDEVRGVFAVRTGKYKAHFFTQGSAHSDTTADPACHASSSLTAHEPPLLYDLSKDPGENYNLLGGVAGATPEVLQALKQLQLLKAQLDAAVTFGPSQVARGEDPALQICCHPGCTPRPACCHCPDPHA

For `COc1cc(C(O)C(=O)O)ccc1O` (stereo not drawn), the Potency result in assay [1], in assay [3] and in assay [4] was “inactive” in each case. In assay [2], the molecule was classed as inactive.

As for `NCCNS(=O)(=O)c1cccc2c(Cl)cccc12`, the Potency entry in assay [1], in assay [3] and in assay [4] was “inactive” throughout. Further, the result in assay [2] was inactive.

In the case of `CCCCCCCCCCC(C)(C)C(=O)Nc1c(OC)cc(OC)cc1OC`, the Potency result in assay [1], in assay [3] and in assay [4] was “inactive” each time. In addition, the outcome in assay [2] was inactive.

For the molecule `OC[C@H]1O[C@H](n2cnc3c(N[C@H]4CCC[C@@H]4O)ncnc32)[C@H](O)[C@@H]1O`, the Potency result in assay [1], in assay [3] and in assay [4] was “inactive” throughout. For the same molecule, the molecule was classed as inactive in assay [2].

`O=C(O)C1=CCCN(CCON=C(c2ccccc2)c2ccccc2)C1`: the Potency result in assay [1], in assay [3] and in assay [4] was “inactive” throughout. Also, the molecule was classed as inactive in assay [2].

As for `C=CCN1CCc2cc(O)c(O)cc2C(c2ccccc2)C1` (stereo not drawn), the Potency result in assay [1], in assay [3] and in assay [4] was “inactive” each time. Also, the result in assay [2] was inactive.

For the molecule `NS(=O)(=O)c1cccc2c1c([N+](=O)[O-])cc1nc(O)c(O)nc12`, in assay [1], the Potency was 10.7 µM (active). Moreover, the molecule was classed as inactive in assay [2]. In addition, the Potency result in assay [3] and in assay [4] was “inactive” throughout.

Regarding `C=CC[C@H](N)C(=O)O`, the Potency result in assay [1], in assay [3] and in assay [4] was “inactive” each time. Further, the outcome in assay [2] was inactive.

As for `COc1cc(CNC(=O)CCCCCCC(C)C)ccc1O`, the Potency result in assay [1], in assay [3] and in assay [4] was “inactive” each time. Further, the molecule was called inactive in assay [2].

Consider `O=C(O)C1=CCNCC1`, for which the Potency result in assay [1], in assay [3] and in assay [4] was “inactive” each time. For the same molecule, the call in assay [2] was inactive.

Consider `CCCn1c(=O)c(C)cn2nc(N)nc12`, for which the Potency entry in assay [1], in assay [3] and in assay [4] was “inactive” in each case. Also, the call in assay [2] was inactive.

As to `C[C@H](O)C(=O)C1=Nc2c(nc(N)[nH]c2=O)NC1`, the Potency entry in assay [1], in assay [3] and in assay [4] was “inactive” throughout. In addition, the result in assay [2] was inactive.

`O=c1onc2cnc3ccccc3n12`: the Potency entry in assay [1], in assay [3] and in assay [4] was “inactive” throughout. Also, the outcome in assay [2] was inactive.

Regarding `N[C@@H](Cc1ccc(F)cc1)C(=O)O`, the Potency result in assay [1], in assay [3] and in assay [4] was “inactive” throughout. Moreover, the molecule was called inactive in assay [2].

On to `COc1ccc(CCn2nnnc2C2(c3ccc(C)cc3)CC2)cc1`, for which the Potency entry in assay [1] and in assay [3] was “inactive” in each case. The molecule was classed as inactive in assay [2].

As to `Nc1ncnc2c1ncn2C1CCCC1`, the Potency result in assay [1], in assay [3] and in assay [4] was “inactive” throughout. Besides, the call in assay [2] was inactive.

With `N[C@@H](CCC(=O)N[C@H](CSN=O)C(=O)NCC(=O)O)C(=O)O`, the Potency entry in assay [1], in assay [3] and in assay [4] was “inactive” in each case. The molecule was classed as inactive in assay [2].

As to `CN(C)C(=O)/N=N/C(=O)N(C)C`, the Potency result in assay [1], in assay [3] and in assay [4] was “inactive” each time. Moreover, the call in assay [2] was inactive.

Take `COc1ccc2c(c1)CCC1C2CC[C@@]2(C)C1CC[C@@H]2NCCCCCCN1C(=O)C=CC1=O` (stereo partly drawn): the Potency result in assay [1] and in assay [3] was “inactive” each time. The result in assay [2] was inactive.

`CC(=O)/C(C)=N/O`: the Potency entry in assay [1], in assay [3] and in assay [4] was “inactive” in each case. Moreover, the call in assay [2] was inactive.

On to `O=C(O)C1CN(CCCP(=O)(O)O)CCN1` (stereo not drawn), for which the Potency result in assay [1], in assay [3] and in assay [4] was “inactive” each time. Further, in assay [2], the outcome was inactive.

For the molecule `NOCC(=O)O`, the Potency entry in assay [1], in assay [3] and in assay [4] was “inactive” throughout. For the same molecule, in assay [2], the outcome was inactive.

Consider `O=c1ccn([C@@H]2O[C@H](COP(=O)(O)OP(=O)(O)O)[C@@H](O)[C@H]2O)c(=O)[nH]1`, for which the Potency result in assay [1], in assay [3] and in assay [4] was “inactive” each time. Moreover, the molecule was called inactive in assay [2].

For the molecule `O=C(O)c1ccccc1Nc1ccccc1`, the Potency entry in assay [1], in assay [3] and in assay [4] was “inactive” each time. In assay [2], the molecule was called inactive.

`O=C(O)[C@H]1NCCC[C@H]1C(=O)O`: the Potency result in assay [1], in assay [3] and in assay [4] was “inactive” each time. The outcome in assay [2] was inactive.

With `COc1cccc(OC)c1OCCNCC1CSc2ccccc2O1` (stereo not drawn), the Potency in assay [1] was 1.07 µM (active). Further, in assay [2], the molecule was classed as inactive. Further, the Potency result in assay [3] and in assay [4] was “inactive” each time.

Regarding `Nc1ccc(CCNc2ncnc3c2ncn3C2OC(CO)C(O)C2O)cc1` (stereo not drawn), the Potency result in assay [1], in assay [3] and in assay [4] was “inactive” each time. Also, the molecule was classed as inactive in assay [2].

For `CC1CCN=C(N)S1` (stereo not drawn), the Potency result in assay [1], in assay [3] and in assay [4] was “inactive” each time. In addition, the result in assay [2] was inactive.

For the molecule `CC1C(=O)N(C)C(=O)c2nc[nH]c21` (stereo not drawn), the Potency result in assay [1], in assay [3] and in assay [4] was “inactive” throughout. In addition, in assay [2], the molecule was classed as inactive.

In the case of `CCSC(=N)N`, the Potency result in assay [1], in assay [3] and in assay [4] was “inactive” in each case. The outcome in assay [2] was inactive.

For `O=C(O)Cc1ccc(O)c(O)c1`, the Potency entry in assay [1], in assay [3] and in assay [4] was “inactive” each time. Further, in assay [2], the result was inactive.

On to `COC(=O)C(N)Cc1ccc(Cl)cc1` (stereo not drawn), for which the Potency result in assay [1], in assay [3] and in assay [4] was “inactive” in each case. Besides, in assay [2], the molecule was classed as inactive.

As for `CNc1cc(NS(=O)(=O)c2ccc(N)cc2)nc(NC)n1`, the Potency entry in assay [1], in assay [3] and in assay [4] was “inactive” in each case. Also, the call in assay [2] was inactive.

On to `NCCCCN=C(N)N`, for which the Potency entry in assay [1], in assay [3] and in assay [4] was “inactive” throughout. For the same molecule, in assay [2], the outcome was inactive.

On to `CCCn1c(=O)c2[nH]c(C3CCCC3)nc2n(CCC)c1=O`, for which the Potency result in assay [1], in assay [3] and in assay [4] was “inactive” throughout. Besides, in assay [2], the result was inactive.

Turning to `c1ccc(CN2CCC3(CCCc4ccccc43)CC2)cc1`, the Potency entry in assay [1], in assay [3] and in assay [4] was “inactive” in each case. The result in assay [2] was inactive.

Regarding `CC(C)NCC(O)COc1ccc(CC(N)=O)cc1` (stereo not drawn), the Potency entry in assay [1], in assay [3] and in assay [4] was “inactive” each time. Besides, the call in assay [2] was inactive.

As to `CCCCCC[C@@H]([C@@H](C)O)n1cnc2c(N)ncnc21`, the Potency entry in assay [1], in assay [3] and in assay [4] was “inactive” in each case. In addition, in assay [2], the molecule was classed as inactive.

With `CC1CCN(CC[C@H]2CCCN2S(=O)(=O)c2cccc(O)c2)CC1`, the Potency result in assay [1], in assay [3] and in assay [4] was “inactive” each time. Also, the molecule was classed as inactive in assay [2].

With `N#CC(C#N)=C(N)/C(C#N)=C/c1ccc(O)cc1`, the Potency entry in assay [1], in assay [3] and in assay [4] was “inactive” throughout. In addition, the call in assay [2] was inactive.
